HT1080NT lethal = kills 2HG-producing HT-1080-NT fibrosarcoma cells. hit rate 1.6% among 360,000. AID 686970. HT-1080-NT fibrosarcoma viability, CellTiter-Glo ATP luminescence, 48 h. Potency, µM (top dose mostly 46.1 µM), for inactives: at the highest dose activity, negative = less viability, hits mostly cytotoxic;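 note: NT is the 2HG producing partner of a matched IDH1 knockdown line; 0% = DMSO-treated cells and -100% = media-only wells without cells; nearly all actives have a fitted effect of over 55% in size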
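750 cells/well, RPMI + 5% FBS; 2 h settle, compound pin-transfer, 48 h at 37 degrees C. CellTiter-Glo 10 min RT, luminescence. Normalized to DMSO and media-only wells.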
SW480 rereplic = inducers of DNA re-replication in SW480 colon cancer cells; SW480 DNA re-replication, Hoechst DNA content imaging, 48 h; Potency, µM (titrated, usually from 46.1 µM), inactives show at the top dose re-replication activation, actives largely listed as activators; hit rate 1.8% among 340,000; AID 624297; note: % of control where 0% means no effect; nearly all actives have a fitted effect of over 55% in size
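250 cells/well; 23 nL cpd via pin tool; 48 hr, 37 C, 5% CO2; Hoechst 40 min; imager read of total nuclear intensity, ex 405/em 500-530 nm.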
MCF10A rereplic = DNA re-replication induction in MCF 10a cells; AID 624296; hit rate 2.9% among 350,000; Potency, µM (doses to about 46.1 µM), for the others: at the highest dose activity, positive = re-replication, most hits filed as activators; MCF 10A DNA re-replication, Hoechst nuclear intensity, 48 h; note: % of control where 0% means no effect; nearly all actives have a fitted effect of over 50% in size
KB-3-1 tox = kills parental KB-3-1 adenocarcinoma cells | Potency, µM (doses to about 46.1 µM), most hits filed as cytotoxic | KB-3-1 viability, CellTiter-Glo ATP luminescence, 72 h | hit rate 1.4% among 400,000; note: % is set by controls: 0 for no effect and ±100 for the full control effect; nearly all actives have a fitted effect of over 60% in size
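Multi-concentration cytotoxicity screen in KB-3-1 cells grown in DMEM lacking phenol red with 10% FBS. After 72 h at 37 °C with compound, ATP-dependent luminescence was recorded.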
HT1080 IDH1KD tx = toxicity to HT-1080 IDH1 knockdown cells (counter line) | Potency, µM (highest dose often 46.1 µM), without a hit: at the highest dose activity, negative = toxicity, most hits filed as cytotoxic | hit rate 2% among 360,000 | HT-1080 IDH1 knockdown viability, ATP luminescence, 48 h;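 note: 0% = DMSO wells and -100% = cell-free medium wells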
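CellTiter-Glo luminescence after 48 h compound exposure at 37 degrees C of IDH1-knockdown HT-1080 cells in 5% FBS RPMI. %Activity scaled between DMSO wells and cell-free media wells, with curves fitted and assigned curve classes.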
KB-V1 cytotox = KB-V1 MDR subline cytotoxicity | AID 1347076 | KB-V1 MDR cells viability, CellTiter-Glo, 72 h | Potency, µM (series often up to 46.1 µM), actives largely listed as cytotoxic | hit rate 3.4% among 400,000; note: % is set by controls: 0 for no effect and ±100 for the full control effect; nearly all actives have a fitted effect of over 60% in size
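KB-V1 cells (P-gp-expressing MDR subline of KB-3-1) in phenol-red-free DMEM with 10% FBS were exposed to library compounds over a concentration series for 72 h at 37 degrees C. Viability read by CellTiter-Glo luminescence; concentration-effect curves fitted after normalization.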
* marks the source's active call; other numbers are inactive results; i = inactive; ? = inconclusive; . = no result given; [ ] = another dose, or the depositor's remark. Most compounds without a hit are left out; they make up all but 7.9% or so of the library. Calls come from the whole dose curve; as a rule, active = well fitted curve in the direction sought with a large enough effect; inconclusive = small, poorly fitted or top-dose-only effect, or another doubt; inactive = no such curve, though single readings can be large; an effect the other way counts as inactive or inconclusive. Potency is the fitted concentration of half-maximal effect.

SMILES	HT1080NT lethal	SW480 rereplic	MCF10A rereplic	KB-3-1 tox	HT1080 IDH1KD tx	KB-V1 cytotox
Cc1cc(/C=N/n2cnnc2)c(C)n1-c1ccc(OCc2ccc(Cl)cc2)cc1	-18%	2%	?	8.2µM*	?	3.7µM*
CCc1cc(OCCCCNCc2ccccc2)ccc1Cl	23µM*	?	?	?	?	?
COc1cccc(NC(=O)C2(C)CCN2Cc2ccc(OC(C)C)cc2)c1 (configuration not stated)	9%	.	.	i	5%	?
O=C(CN1C(=O)NC2(CCCC2)C1=O)NNC(=O)c1ccc(Br)cc1	1%	1%	-5%	i	9%	i
Cc1c(C)c2ccc(OCC(=O)N(C)C)c(C)c2oc1=O	14%	1%[9.22 µM]	-12%	i	18%	i
COc1ccc(NC(=O)CSc2nnc(Cc3cccn3C)n2CCc2ccccc2)cc1OC	8%	-6%	2%	i	1%	15µM*
Cc1ccc2c(c1)N(CCC(=O)NCc1ccccc1Cl)C(=O)CO2	.	.	.	i	.	i
C/C(=N\N)c1c(-c2ccccc2)c2cc(C)ccc2[nH]c1=O	13%	?	5%	i	10%	i
COC(=O)c1c(NC(=O)Cc2cccs2)sc(C(=O)N2CCCCC2)c1C	-2%	-2%	9%	i	-29%	16µM*
CCc1nnc(NC(=O)c2oc3cc(C)c(C)cc3c2C)s1	?	0.52µM*	5%	?	?	i
COC(=O)c1cc(=O)n(-c2ccccc2)c(=Nc2ccccc2)s1	?	?	18µM*	?	?	i
CCCCCCCCn1c(=O)c(C(=O)OC)c(N)c2ccccc21	21µM*	-12%	21µM*	?	16µM*	?
CC(C)(C)n1nnnc1C(c1cccnc1)N(Cc1ccccc1)Cc1cccs1 (configuration not stated)	?	26%	?	?	?	21µM*
O=C(c1ccc(Cl)cc1)C1CCN(C(=O)NC2CCCCC2)CC1	-5%	-1%	24%	i	?	2.3µM*
O=C(CNCc1ccccc1)NCCCN1CCCC1=O	17%	7%	6%	i	18%	i
COc1ccc(-c2c3c(nc4sc5c(=O)[nH]c(C)nc5c24)CCC3)cc1	-9%	20%	?	i	-10%	i
CCC(C)N(C(=O)Cn1c(=O)cnc2ccccc21)C1CCS(=O)(=O)C1 (configuration not stated)	5%	2%	2%	i	1%	i
COc1ccc(OCCSc2nnc(CCNC(=O)c3ccc(OC)cc3)n2C)cc1	4%	-1%	4%	i	-18%	18µM*
CN(C)CCCNc1ccc(-c2cc(Nc3cccc(Cl)c3)ncn2)cn1	-14%	?	21µM*	i	-4%	i
CN1CCN(C(=O)/C=C/c2ccc([N+](=O)[O-])cc2)CC1	5%	-2%	?	i	3%	i
C=C1CC2C(=O)N(Cc3cc(OC)ccc3OC)C(C(=O)OCC)(C(=O)OCC)C1N2C(=O)OC(C)(C)C (configuration not stated)	2%	4%	17%	i	3%	i
CCSc1nc(-c2ccc(OC)cc2)cc(-c2ccccc2)c1C#N	0%	-3%	?	i	8%	i
CC(C)Cc1nc2oc3c(NCC4CCCO4)ncnc3c2c2c1CCC2 (configuration not stated)	7%	-4%	?	?	-1%	10µM*
C=C(C)COC(=O)c1ccccc1C(=O)OCC1(C)CO1 (configuration not stated)	4%	-8%	-2%	i	7%	i
Cc1[nH]nc2c1C(c1ccc(-c3ccccc3C#N)o1)C(C#N)=C(N)O2 (configuration not stated)	?	-14%	-5%	i	11µM*	i
SMILES	HT1080NT lethal	SW480 rereplic	MCF10A rereplic	KB-3-1 tox	HT1080 IDH1KD tx	KB-V1 cytotox
Cc1ccc(Cn2c(C3CCCN3c3nc(-c4ccc(F)cc4)cs3)nc3cc(Cl)c(Cl)cc32)cc1 (configuration not stated)	-2%	-2%	-8%	i	1%	i
O=c1cc(N2CCCCC2)c(-c2ccccc2)nn1Cc1ccc(Cl)cc1Cl	?	18%	15µM*	i	?	i
CCOC(=O)c1c(-c2ccccc2)oc2cc(CN(C)C)c(O)c(CN(C)C)c12	?	?	?	?	11µM*	?
CN(C)C(=O)CSc1nnc(-c2cc(-c3cccs3)nc3ccccc23)o1	0%	?	10µM*	i	-7%	?
Cc1nc2ccc(S(=O)(=O)Nc3ccccc3C)cc2s1	?	?	?	?	?	18µM*
CCc1ccc(CNC(=O)c2cnc3c(C)cccn3c2=O)cc1	.	.	.	i	.	i
O=C(O)CNc1nc(-c2ccccc2)nc2c1oc1ccccc12	-8%	1%	7%	i	-23%	?
COc1ccc(/C=C/C(=O)c2cc(F)ccc2OC(=O)c2ccccc2)cc1OC	?	1.3µM*	?	?	1.6µM*	?
CC(C)(C)c1ccc(N2C(=O)CSC2c2cccnc2)cc1 (configuration not stated)	1%	10%	2.3µM*	i	-1%	i
CCCCCCCCC(=O)N/N=C/c1cccc(Br)c1	2%	17%	18µM*	i	15%	i
CCOC(=O)C1CCCN(Cc2cc(Br)c(OC)cc2OC)C1 (configuration not stated)	-2%	-1%	1%	i	-24%	10µM*
O=C(Nc1cc(Cl)ccc1Cl)C1(c2cccs2)CCOCC1	.	.	.	i	.	i
COC(=O)c1cc(C(=O)N2CCN(c3ncccn3)CC2)cc([N+](=O)[O-])c1	0%	-5%	60%	i	0%	?
COC(=O)[C@]12CCCCC=C1N(Cc1ccc3c(c1)OCO3)C(=O)[C@H](CC(=O)N1CCC(c3ccccc3)CC1)C2	-24%	.	.	i	-13%	i
O=C(CCc1ccccc1)Nc1ccccc1OC(=O)c1ccccc1	-24%	14%	2%	i	-27%	i
Cc1ccc2nc(-c3ccc(NS(=O)(=O)c4ccc(F)cc4)cc3)sc2c1	?	?	15µM*	i	?	i
Cc1ccc(NC(C(=O)c2ccccc2)c2ccccc2)cc1 (configuration not stated)	23µM*	-9%	?	?	?	i
